# According to PubChem BioAssay (NCI):
# Values joined by “and” are separate entries in the source; they are usually repeats but may differ in a detail not shown here. Equal entries are not always repeated. Compounds without any hit were thinned out: in the full panel of roughly 83,000, 20% have a hit.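 For each line, cells grew in 96-well plates with the test compound present at a single concentration for 48 hours.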 Active and inactive are the calls of the source. How the source made its calls: active means growth percent below 10; inactive means the rest.
# Legend:
# Test in all cases: NCI-60 one-dose screen, 48 h (100 = growth as untreated, 0 = no growth, -100 = all killed)
# T-47D breast = tested on: T-47D breast
# BT-549 breast = tested on: BT-549 breast
# MDA-MB-435 melanoma = tested on: MDA-MB-435 melanoma
# SW-620 colon = tested on: SW-620 colon
# MCF7 breast = tested on: MCF7 breast
# HCT-116 colon = tested on: HCT-116 colon
# HCC-2998 colon = tested on: HCC-2998 colon
# KM12 colon = tested on: KM12 colon
smiles,measurement,setting,value
COc1ccc2sc3cccc(NCCN(C)C)c3c(=O)c2c1,growth,T-47D breast; 10 µM,70.7% (inactive) and -34.7% (active)
same,growth,BT-549 breast; 10 µM,80.1% (inactive) and 29.6% (inactive)
same,growth,MDA-MB-435 melanoma; 10 µM,31.3% (inactive) and -86.9% (active)
same,growth,SW-620 colon; 10 µM,24.5% (inactive) and -79% (active)
same,growth,MCF7 breast; 10 µM,30.5% (inactive) and -72.8% (active)
same,growth,HCT-116 colon; 10 µM,18.5% (inactive) and -76.2% (active)
same,growth,HCC-2998 colon; 10 µM,28.1% (inactive) and -83% (active)
same,growth,KM12 colon; 10 µM,38.3% (inactive) and -7.99% (active)
CN(Cc1cnc2nc(N)nc(N)c2n1)c1ccc(C(=O)N[C@@H](CCC(=O)O)C(=O)O)cc1,growth,T-47D breast; 2.5 µM,55.6% (inactive)
same,growth,T-47D breast; 10 µM,46.2% (inactive)
same,growth,BT-549 breast; 2.5 µM,40.9% (inactive)
same,growth,BT-549 breast; 10 µM,46.9% (inactive)
same,growth,MDA-MB-435 melanoma; 2.5 µM,25.7% (inactive)
same,growth,MDA-MB-435 melanoma; 10 µM,27.2% (inactive)
same,growth,SW-620 colon; 2.5 µM,41.9% (inactive)
same,growth,SW-620 colon; 10 µM,35.6% (inactive)
same,growth,MCF7 breast; 2.5 µM,24.4% (inactive)
same,growth,MCF7 breast; 10 µM,17.2% (inactive)
same,growth,HCT-116 colon; 2.5 µM,18.5% (inactive)
same,growth,HCT-116 colon; 10 µM,22.7% (inactive)
same,growth,HCC-2998 colon; 2.5 µM,8.58% (active)
same,growth,HCC-2998 colon; 10 µM,106% (inactive)
same,growth,KM12 colon; 2.5 µM,30.6% (inactive)
same,growth,KM12 colon; 10 µM,31.9% (inactive)
CC/C(=C(\c1ccccc1)c1ccc(OCCN(C)C)cc1)c1ccccc1,growth,T-47D breast; 12.5 µM,-18.5% (active)
same,growth,BT-549 breast; 10 µM,69.8% (inactive)
same,growth,BT-549 breast; 12.5 µM,-96% (active)
same,growth,MDA-MB-435 melanoma; 10 µM,37.8% (inactive)
same,growth,MDA-MB-435 melanoma; 12.5 µM,-87.2% (active)
same,growth,SW-620 colon; 10 µM,4.89% (active)
same,growth,SW-620 colon; 12.5 µM,-50.4% (active)
same,growth,MCF7 breast; 10 µM,-10.3% (active)
same,growth,MCF7 breast; 12.5 µM,-61.6% (active)
same,growth,HCT-116 colon; 10 µM,26.2% (inactive)
same,growth,HCT-116 colon; 12.5 µM,-98.1% (active)
same,growth,HCC-2998 colon; 10 µM,16.3% (inactive)
same,growth,HCC-2998 colon; 12.5 µM,-96.2% (active)
same,growth,KM12 colon; 10 µM,25% (inactive)
same,growth,KM12 colon; 12.5 µM,-74.4% (active)
CC[C@@]1(O)C(=O)OCc2c1cc1n(c2=O)Cc2cc3c(CN(C)C)c(O)ccc3nc2-1,growth,T-47D breast; 10 µM,9.96% (active) and 8.7% (active)
same,growth,BT-549 breast; 10 µM,-1.81% (active) and -14.9% (active)
same,growth,MDA-MB-435 melanoma; 10 µM,-44.2% (active) and -55% (active)
same,growth,SW-620 colon; 10 µM,9.23% (active) and 7.32% (active)
same,growth,MCF7 breast; 10 µM,1.58% (active) and 5.19% (active)
same,growth,HCT-116 colon; 10 µM,0.82% (active) and -14.2% (active)
same,growth,HCC-2998 colon; 10 µM,-14.2% (active) and -26.3% (active)
same,growth,KM12 colon; 10 µM,6.1% (active) and -42.5% (active)
